Screening data (PubChem BioAssay)
NadD block: blocks S. aureus nicotinate mononucleotide adenylyltransferase; purified NadD enzyme, colorimetric absorbance read-out; inhibition, % at 20 µM; 360,000 compounds, 0.78% hits; AID 602399; in the data active means inhibition above about 26%
MsrA act: activators of bovine methionine sulfoxide reductase A; purified bovine MsrA, absorbance read-out; 360,000 compounds, 0.3% hits; activation, % at 10.6 µM; in the data active means activation above about 7.5%
MsrA inh: inhibitors of bovine MsrA; inhibition, % at 15.5 µM; AID 651718; 360,000 compounds, 0.75% hits; purified bovine MsrA, absorbance read-out; in the data active means inhibition above about 4.5%
rCAG binder: r(CAG) repeat RNA binding; TO-PRO-1 dye displacement fluorescence; inhibition, % at 3 µM; 370,000 compounds, 1.3% hits;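 active means inhibition above the plate cutoff, the mean of all test compounds on that plate plus 3 SD, cut at about 35% in these data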;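 further: higher means more dye released from RNA so lower well fluorescence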
NadD inh conf: confirmation of Staphylococcus aureus NadD inhibitors; AID 624309; purified S. aureus NadD, colorimetric enzyme assay; 2,000 compounds, 13% hits; inhibition, % at 20 µM; shares compounds with NadD block; in the data active means inhibition mostly above about 42%, no sharp cut-off; inactive means mostly below about 42%
Numbers stand for hits. Most compounds without a hit are left out; they make up all but 2.7% or so of the library.

Screening C=CC#CC[N+]1(CC#Cc2ccccc2)CCOCC1 returned NadD block 44, MsrA act inactive, MsrA inh inactive, rCAG binder inactive and NadD inh conf inactive.
C[C@]12c3[nH]c4cc(-c5ccco5)ccc4c3CCN1C(=O)[C@@H](CC(=O)NCC13CC4CC(CC(C4)C1)C3)C[C@@H]2C(=O)N1CCCCC1 was read as NadD block 50, MsrA act inactive, MsrA inh inactive, rCAG binder inactive and NadD inh conf inactive.
`O=C(O)c1cccc(COc2ccccc2Cl)c1` gave NadD block inactive, MsrA act inactive, MsrA inh inactive and rCAG binder inactive.
OCCN=Cc1c(O)[nH]c2ccccc12 was read as NadD block inactive, MsrA act inactive, MsrA inh inactive and rCAG binder inactive.
Cc1ccc(-c2nn(-c3ccccc3)cc2/C=N/n2c(-c3ccncc3)n[nH]c2=S)cc1 was read as NadD block 39, MsrA act inactive, MsrA inh inactive, rCAG binder inactive and NadD inh conf inactive.
Screening CCCCC(CC)C(=O)Nc1cc(C(=O)NCCC)ccc1N1CCC2(CC1)CC(c1cccc(Br)c1)=NO2 (centres undefined) returned NadD block 31, MsrA act inactive, MsrA inh inactive, rCAG binder inactive and NadD inh conf inactive.
O=C(CN1C(=O)NC2(CCc3ccccc32)C1=O)NCCc1ccccc1 (centres undefined) was read as NadD block inactive, MsrA act inactive, MsrA inh inactive and rCAG binder inactive.
`O=C(Nc1ccc(F)cc1)Nc1ccc(N2CCCC2)c(S(=O)(=O)Nc2ccccc2Cl)c1` gave NadD block 30, MsrA act inactive, MsrA inh inactive, rCAG binder 37 and NadD inh conf inactive.
`CCCCNC(=O)C1=C(N)C(C(=O)Nc2ccc(C)c(S(=O)(=O)N3CCCCC3)c2)SC1=Nc1ccc(C)cc1C` (centres undefined) gave NadD block 40, MsrA act inactive, MsrA inh inactive, rCAG binder inactive and NadD inh conf inactive.
For CCOc1ccc(CNS(=O)(=O)c2cccs2)cc1OCC the results were NadD block inactive, MsrA act inactive, MsrA inh inactive and rCAG binder inactive.
CCOc1ccc(CCN2C(=O)C(=O)N([C@@H](Cc3ccc(O)cc3)CN3CCC[C@@H]3CN3C(=O)C(=O)NC[C@@H]3Cc3ccccc3)C[C@@H]2Cc2ccccc2)cc1 was read as NadD block 29, MsrA act inactive, MsrA inh inactive, rCAG binder inactive and NadD inh conf inactive.
CC(=O)c1c(C)[nH]c(C(=O)OCC(=O)N2CCc3ccccc3C2)c1C was read as NadD block inactive, MsrA act inactive, MsrA inh inactive and rCAG binder inactive.
Cc1nc(SCC(=O)Nc2ccc(OCc3ccccc3)cc2)n[nH]1 was read as NadD block inactive, MsrA act inactive, MsrA inh inactive and rCAG binder inactive.
Screening Cc1sc(NC(=O)c2cc(-c3ccc(Cl)cc3)nc3ccccc23)c(C(N)=O)c1C returned NadD block 33, MsrA act inactive, MsrA inh inactive, rCAG binder inactive and NadD inh conf inactive.
Screening Cc1c(CC(=O)O)c(=O)oc2cc3c(cc12)CCC(C)(C)O3 returned NadD block inactive, MsrA act inactive, MsrA inh inactive and rCAG binder inactive.
Screening Cc1ccc(NC(=O)c2ccc(N/N=C/c3cccc(O)c3)c([N+](=O)[O-])c2)cc1 returned NadD block 36.2, MsrA act inactive, MsrA inh inactive, rCAG binder inactive and NadD inh conf inactive.
`O=c1[nH]c(NNC(=S)NCc2ccccc2)nc2c1C1(CCCCC1)Cc1ccccc1-2` gave NadD block 37.0, MsrA act inactive, MsrA inh inactive, rCAG binder inactive and NadD inh conf 53.2.
COc1ccc(N2C(=O)CC2(C#N)c2ccc(OCc3ccccc3)cc2)cc1 (centres undefined) was read as NadD block inactive, MsrA act inactive, MsrA inh inactive and rCAG binder inactive.
Screening COC(=O)c1ccc(CSc2nc3c(cnn3-c3ccc(F)cc3)c(=O)[nH]2)o1 returned NadD block inactive and MsrA act inactive.
`Cc1ccn2c(C(=O)N/N=C/c3ccc(Cl)cc3)c(C)nc2c1` gave NadD block inactive, MsrA act inactive, MsrA inh inactive and rCAG binder inactive.
Screening Cc1ccc(Cn2c(C(C)Nc3nc(-c4ccc(F)cc4)cs3)nc3cc(Cl)c(Cl)cc32)cc1 (centres undefined) returned NadD block 50, MsrA act inactive, MsrA inh inactive, rCAG binder inactive and NadD inh conf inactive.
For Cc1cc(C)c(C(=O)COC(=O)c2cccnc2Cl)c(C)c1 the results were NadD block inactive, MsrA act inactive, MsrA inh inactive and rCAG binder inactive.
`CCOC(=O)Cn1nc(C)n(-c2ccc(F)cc2)c1=O` gave NadD block inactive, MsrA act inactive, MsrA inh inactive and rCAG binder inactive.
COc1ccccc1C(=O)N1CCCC(c2nc(-c3cccs3)no2)C1 (centres undefined) was read as rCAG binder inactive.
`CCN(CC(=O)NCc1ccc(F)cc1)C(=O)c1cc2ccccc2o1` gave NadD block inactive, MsrA act inactive, MsrA inh inactive and rCAG binder inactive.
`COC(=O)[C@H]1C[C@@]2(O)CN(S(=O)(=O)c3ccc(C)cc3)C[C@@]2(OC(=O)Nc2c(C)noc2C)C[C@H]1C(=O)OC` gave NadD block inactive, MsrA act inactive, MsrA inh inactive and rCAG binder inactive.
For CCCCC1=CC2=CC(=O)C(C)(OC(=O)c3cccs3)C(=O)C2=CO1 (centres undefined) the results were NadD block 32.0, MsrA act inactive, MsrA inh inactive, rCAG binder 36.6 and NadD inh conf 47.1.
Screening C#CCn1c(=NC(=O)c2sc3ccccc3c2Cl)sc2cc(S(N)(=O)=O)ccc21 returned NadD block 39, MsrA act inactive, MsrA inh inactive, rCAG binder inactive and NadD inh conf inactive.
Cc1ccc(-c2csc(N3CCN(S(=O)(=O)c4ccc5c(c4)NC(=O)CO5)CC3)n2)cc1 was read as NadD block 38.7, MsrA act inactive, MsrA inh inactive, rCAG binder inactive and NadD inh conf inactive.
Clc1ccc(/C=N/NC2=Nc3cccc4cccc2c34)cc1 was read as NadD block 30, MsrA act inactive, MsrA inh inactive, rCAG binder inactive and NadD inh conf inactive.
Cc1ccc(-c2cc(-c3ccc(C)o3)nc(N)c2C#N)cc1 was read as NadD block 57.6, MsrA act inactive, MsrA inh inactive, rCAG binder inactive and NadD inh conf 62.2.
CCOc1ccccc1NS(=O)(=O)c1cc2c3c(c1)CC(=O)N3CCC2 was read as NadD block inactive, MsrA act inactive, MsrA inh inactive and rCAG binder inactive.
CC1(C)CC(NC(=O)c2cccc([N+](=O)[O-])c2)CC(C)(C)N1 was read as NadD block inactive, MsrA act inactive, MsrA inh inactive and rCAG binder inactive.
